Some test systems named below: HCT-15 colon; HT29 colon; SNB-75 CNS; SNB-19 CNS; U251 CNS; PC-3 prostate; SK-MEL-5 melanoma; UACC-62 melanoma; LOX IMVI melanoma; SK-MEL-28 melanoma.
Experiment in all cases: NCI-60 one-dose screen, 48 h (100 = growth as untreated, 0 = no growth, -100 = all killed)
Conditions in all cases: 10 µM unless noted

This is an account of results in PubChem BioAssay (NCI).

SMILES strings stand for the structures. The panel holds about 83,000 compounds, 20% with a hit somewhere; the sample as a whole holds those more often.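 Note: values are percent growth. 100 is the growth of untreated cells, values between 100 and 0 indicate rising inhibition; between -100 and 0 indicates cell death.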 A number with no mark means an inactive call. Active and inactive are the calls of the source. Rule for the calls: active = growth percent below 10; inactive = the rest.

Consider `COc1ccc(/C=C/C(=O)c2ccc(-n3cc(CN4CCN(c5cc6c(cc5F)c(=O)c(C(=O)O)cn6C5CC5)CC4)nn3)cc2)cc1`, for which the growth in the assay with HCT-15 colon was 80.6%; with HT29 colon it was 29.6%; in the assay on SNB-75 CNS, 58.3%; with SNB-19 CNS, 67.7%; with U251 CNS it was 41.4%; in the assay on PC-3 prostate it was 56.3%. For the same compound, the growth is 69% with SK-MEL-5 melanoma, 53.9% in the assay on UACC-62 melanoma, 27.9% with LOX IMVI melanoma and 79.7% in the assay with SK-MEL-28 melanoma.
Regarding `Nc1ccc(Cl)c2c(=O)c3ccccc3[nH]c12`, the growth with HCT-15 colon is 83.1%; in the assay on HT29 colon, 100%; in the assay on SNB-75 CNS, 84.2%; in the assay with SNB-19 CNS, 88.5%; in the assay on U251 CNS it was 92.2%; with PC-3 prostate it was 76.6%. In addition, the growth with SK-MEL-5 melanoma is 53.1%; with UACC-62 melanoma, 93.6%; in the assay with LOX IMVI melanoma, 71.4%; with SK-MEL-28 melanoma it was 113%.
For `Cc1ccc(C2=Nc3c(N)nc(N)nc3NC(c3cccc(Nc4ccnc5cc(C(F)(F)F)ccc45)c3)C2)cc1` (stereo not given), the growth with HCT-15 colon was 15.2%; in the assay with HT29 colon, 1.9% (active); in the assay on SNB-75 CNS, 7.55% (active); with SNB-19 CNS, 34.4%; with U251 CNS, 12.8%; in the assay with PC-3 prostate it was 16.5%. The growth with SK-MEL-5 melanoma was 17.6%; in the assay on UACC-62 melanoma, 40.8%; with LOX IMVI melanoma it was -2.42% (active); in the assay with SK-MEL-28 melanoma it was 66.8%.
For the compound `COC(=O)CCc1c(/C=C2\N=C(c3ccc[nH]3)C=C2OC)[nH]c(C)c1C(=O)OCc1ccccc1`, the growth with HCT-15 colon was -1.22% (active); in the assay with HT29 colon it was 9.15% (active); in the assay on SNB-75 CNS it was -17.6% (active); with SNB-19 CNS it was 39.3%; in the assay on U251 CNS it was 3.55% (active); with PC-3 prostate, 6.14% (active). Moreover, the growth is -52.4% (active) in the assay on SK-MEL-5 melanoma, -29.2% (active) with UACC-62 melanoma, -52.7% (active) with LOX IMVI melanoma and 16.8% in the assay with SK-MEL-28 melanoma.
`C#CCOc1cccc(-c2ncnc3cc(NC(=O)CCl)ccc23)c1`: the growth was -32.9% (active) in the assay on HCT-15 colon; -70.7% (active) in the assay with HT29 colon; 18% in the assay with SNB-75 CNS; 7.8% (active) in the assay on SNB-19 CNS; -93.7% (active) with U251 CNS; -15.9% (active) with PC-3 prostate. Further, the growth in the assay on SK-MEL-5 melanoma is -86% (active); in the assay on UACC-62 melanoma, -41.7% (active); in the assay on LOX IMVI melanoma, -83.7% (active); with SK-MEL-28 melanoma it was 20.2%.
Turning to `O=C1NCCN1/N=C/c1c(Cl)n(Cc2ccc(Cl)cc2)c2ccccc12`, the growth with HCT-15 colon was 93.3%; in the assay on HT29 colon it was 111%; in the assay on SNB-75 CNS, 94.4%; with SNB-19 CNS it was 107%; in the assay on U251 CNS, 75.5%; in the assay with PC-3 prostate, 89%. The growth with SK-MEL-5 melanoma was 68%; in the assay on UACC-62 melanoma it was 53.5%; with LOX IMVI melanoma, 72.7%; in the assay with SK-MEL-28 melanoma it was 112%.
Turning to `C=CCn1c(SCC(=O)Nc2ccc(C(=O)/C=C/c3ccc(Cl)cc3)cc2)nnc1-c1ccccc1`, the growth with HCT-15 colon is 87.7%; in the assay with HT29 colon, 89.2%; in the assay on SNB-75 CNS, 70.8%; in the assay with SNB-19 CNS, 92.6%; in the assay on U251 CNS, 94.3%; with PC-3 prostate it was 75.2%. The growth in the assay with SK-MEL-5 melanoma is 98.7%; in the assay with UACC-62 melanoma, 85.1%; with LOX IMVI melanoma it was 92.3%; with SK-MEL-28 melanoma, 90.2%.
Turning to `CCOC(=O)CC1CSC(N/N=C(/C)c2cccc(C(F)(F)F)c2)=N1` (stereo not given), the growth in the assay with HCT-15 colon is 93.8%; in the assay with HT29 colon, 94.3%; in the assay on SNB-75 CNS, 98.3%; with SNB-19 CNS it was 106%; in the assay on U251 CNS, 98.4%; in the assay with PC-3 prostate, 97.8%. Further, the growth in the assay with SK-MEL-5 melanoma was 105%; in the assay with UACC-62 melanoma, 97.1%; in the assay with LOX IMVI melanoma, 104%; with SK-MEL-28 melanoma, 107%.
`c1ccc(Cn2cc3c(c2)-c2nc(Nc4ccccc4)ncc2CC3)cc1`: the growth in the assay on HCT-15 colon is 116% [100 µM]; in the assay on HT29 colon, 117% [100 µM]; in the assay with SNB-75 CNS it was 63.7% [100 µM]; in the assay with SNB-19 CNS, 84.1% [100 µM]; in the assay on U251 CNS, 69.1% [100 µM]; in the assay with PC-3 prostate it was 72.8% [100 µM]. Besides, the growth was 79.4% [100 µM] in the assay with SK-MEL-5 melanoma, 82.7% [100 µM] in the assay on UACC-62 melanoma, 85.6% [100 µM] with LOX IMVI melanoma and 92.5% [100 µM] with SK-MEL-28 melanoma.
`CN(C)CCOc1ccc(/C(=C(/CCCCCCCCCC[P+](c2ccccc2)(c2ccccc2)c2ccccc2)c2ccccc2)c2ccccc2)cc1`: the growth in the assay on HCT-15 colon is -88.7% (active); in the assay on HT29 colon, -68.5% (active); in the assay with SNB-75 CNS, -88.7% (active); in the assay with SNB-19 CNS it was -92.1% (active); in the assay on U251 CNS, -75% (active); in the assay with PC-3 prostate, -86% (active). For the same compound, the growth is -97.1% (active) in the assay with SK-MEL-5 melanoma, -82.7% (active) in the assay on UACC-62 melanoma, -89.9% (active) in the assay with LOX IMVI melanoma and -94.1% (active) with SK-MEL-28 melanoma.
In the case of `Cc1c2cnccc2c(C)c2c1c1cc(C(=O)O)ccc1n2C`, the growth was 1.03% (active) with HCT-15 colon; 7.11% (active) with HT29 colon; -7.4% (active) in the assay with SNB-75 CNS; 2.23% (active) with SNB-19 CNS; 0.0209% (active) in the assay on U251 CNS; 10.4% with PC-3 prostate. Also, the growth in the assay on SK-MEL-5 melanoma is -84.7% (active); in the assay on UACC-62 melanoma, -55% (active); with LOX IMVI melanoma it was -27.1% (active); in the assay with SK-MEL-28 melanoma, -27.4% (active).
